# According to PubChem BioAssay:
# Activity calls are given as the source filed them. Unless noted, no rule for the calls is given here.
# Experiments:
# [1] = anti-His antibody binders, primary screen, artefact control for SMM control protein annotation, biochemical, small-molecule microarray, 635 nm fluorescence (AID 1128); settings: anti-His Alexa647 antibody binding, higher = more signal;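 also: score merges feature fluorescence with signal-to-noise for each printed compound spot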
# [2] = test system: Human papillomavirus type 1a E7 protein (residues 1-88); test: HPV1a E7 small-molecule binders, primary screen, biochemical, small-molecule microarray, residues 1-88, 635 nm (AID 1129); settings: small-molecule microarray binding, fluorescence 635 nm; higher = more signal
# [3] = target: Focal adhesion kinase 1 (Homo sapiens) (UniProt Q05397); test: small-molecule microarray binders of FAK, primary screen, biochemical, 635/667 nm fluorescence, BSA, DTT (AID 1130); settings: PTK2 binding, 635 nm fluorescence, higher = more signal;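 also: composite of spot emission at 667 nm and signal to noise over triplicate slides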
# [4] = test system: Fibrinogen (Alexa647-labelled); test: fibrinogen binders on compound microarrays, profiling panel, artefact control for SMM control-protein annotation, biochemical, small-molecule microarray, 635/667 nm fluorescence (AID 1131); settings: fibrinogen-A647 binding fluorescence, higher = more signal;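 also: z-score merges 667 nm fluorescence with per-spot signal-to-noise over triplicate slides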
# [5] = target: Follistatin (Homo sapiens) (UniProt P19883); test: follistatin binders on small-molecule microarrays, primary screen, biochemical, small-molecule microarray, 635/667 nm fluorescence (AID 1132); settings: FST binding, 635 nm fluorescence, higher = more signal
# [6] = target: Fibroblast growth factor 2 (Homo sapiens) (UniProt P09038); test: FGF2 binders on small-molecule microarrays, primary screen, biochemical, small-molecule microarray, 635/667 nm fluorescence (AID 1133); settings: small-molecule microarray binding, FGF2, fluorescence 635/667; higher = more signal
# [7] = mitochondrial membrane potential change in A549 cells, profiling panel, cell-based, JC-1 fluorescence, basal, 24 h, 100 nL (AID 1138); settings: higher = more signal;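 also: A549 lung adenocarcinoma cells under basal conditions with no added stimulus; test concentration not given here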
# [8] = test system: Lefty1; test: Lefty1 binders on small-molecule microarrays, primary screen, biochemical, small-molecule microarray, 635/667 nm fluorescence (AID 1139); settings: small-molecule microarray binding, fluorescence 635/667; higher = more signal
# [9] = test system: wheat germ agglutinin (Triticum aestivum), Alexa647-labelled; test: wheat germ agglutinin binders on compound microarrays, profiling panel, artefact control for SMM control-protein annotation, biochemical, small-molecule microarray, 635/667 nm fluorescence (AID 1140); settings: WGA-A647 binding, 635 nm fluorescence, higher = more signal;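 also: score merges 667 nm feature emission with signal to noise over triplicate slides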
# [10] = target: Luciferin 4-monooxygenase (Photinus pyralis) (UniProt P08659); test: firefly luciferase enzyme inhibitors, primary screen, biochemical, luminescence, purified enzyme, 2006 set (AID 1141); settings: SteadyGlo luminescence, 30 min, higher = more signal, called active from +8 up or from −8 down;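 also: cell-free assay with purified firefly luciferase at 100 ng per well in PBS; test concentration not given here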
# [11] = test system: Wnt5a (protein binding on small-molecule microarray); test: Wnt5a binders on small-molecule microarray, primary screen, biophysical, 635/667 nm fluorescence (AID 1142); settings: 635 nm fluorescence, higher = more signal;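 also: fluorescence read at 667 nm with signal to noise per printed feature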
# [12] = cell viability in Huh7 cells, primary screen, cytotoxicity control for HCV replication inhibitor project, CellTiter-Glo luminescence, basal, 48 h (AID 1143); settings: Huh7 HCV replicon, higher = more signal, called active from +8 up or from −8 down;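 also: Huh7 hepatoma cells carrying a hepatitis C replication reporter with no stimulus; test concentration not given here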
# [13] = P. aeruginosa biofilm formation inhibitors, primary screen, PAO1 strain, BacTiter-Glo luminescence, LB-PBS (AID 1144); settings: 12 h, higher = more signal
# [14] = CREB reporter modulators without forskolin, primary screen, cell-based, PC12, CRE-LacZ reporter, unstimulated (AID 1145); settings: no forskolin, luminescence, 4.5 h, higher = more signal, called active from +8 up or from −8 down
# [15] = CREB reporter modulators under forskolin, primary screen, cell-based, PC12, CRE-LacZ reporter, forskolin-stimulated (AID 1146); settings: luminescence, 4.5 h, higher = more signal, called active from +8 up or from −8 down;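 also: PC12 cells with 6xCRE LacZ reporter stimulated by forskolin 10 µM; beta-galactosidase reporter signal reflecting CREB driven transcription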
# [16] = target: Streptavidin (Streptomyces avidinii) (UniProt P22629); test: streptavidin binders on small-molecule microarray, primary screen, artefact control for SMM compound annotation, biophysical, 635/667 nm fluorescence (AID 1147); settings: streptavidin binding, higher = more signal;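 also: signal reflects streptavidin binding to arrayed compounds as a control protein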
# [17] = small-molecule binders of probe aInhba, primary screen, biochemical, small-molecule microarray, 635/667 nm fluorescence (AID 1148); settings: higher = more signal;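 also: score merges 667nm spot fluorescence with signal-to-noise for antibody binding to printed compounds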
# [18] = target: Torsin-1A (Homo sapiens) (UniProt O14656); test: torsin A binders from cell lysate, primary screen, small-molecule microarray, wild-type, 635/667 nm (AID 1149); settings: COS7 hTOR1A-WT lysate, 635 nm fluorescence, higher = more signal
# [19] = target: Torsin-1A (Homo sapiens) (UniProt O14656); test: small-molecule binders of mutant TOR1A in lysate, primary screen, cell lysate, small-molecule microarray, COS7 lysate, 635/667 nm fluorescence (AID 1150); settings: COS7 hTOR1A mutant lysate, 635 nm fluorescence, higher = more signal;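 also: score pools 667 nm emission and signal to noise measuring lysate protein binding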
# [20] = test system: Sonic hedgehog protein (Shh); test: small-molecule binders of Shh protein, primary screen, biochemical, small-molecule microarray, 635/667 nm fluorescence (AID 1151); settings: small-molecule microarray binding, 635 nm fluorescence; higher = more signal;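 also: Shh protein binding to compounds spotted on small-molecule microarray slides; score combines spot fluorescence intensity with signal-to-noise across triplicate slides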
# Fibroblast growth factor 2 (Homo sapiens), sequence (P09038 whole entry, looked up): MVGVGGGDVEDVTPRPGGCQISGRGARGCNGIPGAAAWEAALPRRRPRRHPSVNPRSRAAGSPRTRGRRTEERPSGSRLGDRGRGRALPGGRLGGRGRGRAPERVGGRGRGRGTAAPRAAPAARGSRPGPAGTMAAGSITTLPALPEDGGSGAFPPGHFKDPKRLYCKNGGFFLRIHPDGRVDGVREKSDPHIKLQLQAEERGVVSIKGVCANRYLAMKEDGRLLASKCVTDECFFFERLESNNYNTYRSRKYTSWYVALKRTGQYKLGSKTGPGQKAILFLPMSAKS
# Follistatin (Homo sapiens), sequence (P19883 whole entry, looked up): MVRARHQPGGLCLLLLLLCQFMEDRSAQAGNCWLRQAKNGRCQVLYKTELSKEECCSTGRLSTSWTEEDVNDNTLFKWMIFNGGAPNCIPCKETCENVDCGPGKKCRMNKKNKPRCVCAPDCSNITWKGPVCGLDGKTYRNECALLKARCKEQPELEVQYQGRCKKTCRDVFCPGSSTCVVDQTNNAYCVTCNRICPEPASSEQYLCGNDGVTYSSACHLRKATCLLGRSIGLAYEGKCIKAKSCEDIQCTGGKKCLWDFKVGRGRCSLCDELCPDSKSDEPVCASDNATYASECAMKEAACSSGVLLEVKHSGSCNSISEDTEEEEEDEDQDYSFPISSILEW
# Streptavidin (Streptomyces avidinii), sequence (P22629 whole entry, looked up): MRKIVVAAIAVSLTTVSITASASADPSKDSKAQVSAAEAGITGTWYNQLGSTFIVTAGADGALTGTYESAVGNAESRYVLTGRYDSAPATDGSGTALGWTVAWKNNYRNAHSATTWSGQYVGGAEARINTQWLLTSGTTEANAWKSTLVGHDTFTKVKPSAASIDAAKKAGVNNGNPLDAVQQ
# Luciferin 4-monooxygenase (Photinus pyralis), sequence (P08659 whole entry, looked up): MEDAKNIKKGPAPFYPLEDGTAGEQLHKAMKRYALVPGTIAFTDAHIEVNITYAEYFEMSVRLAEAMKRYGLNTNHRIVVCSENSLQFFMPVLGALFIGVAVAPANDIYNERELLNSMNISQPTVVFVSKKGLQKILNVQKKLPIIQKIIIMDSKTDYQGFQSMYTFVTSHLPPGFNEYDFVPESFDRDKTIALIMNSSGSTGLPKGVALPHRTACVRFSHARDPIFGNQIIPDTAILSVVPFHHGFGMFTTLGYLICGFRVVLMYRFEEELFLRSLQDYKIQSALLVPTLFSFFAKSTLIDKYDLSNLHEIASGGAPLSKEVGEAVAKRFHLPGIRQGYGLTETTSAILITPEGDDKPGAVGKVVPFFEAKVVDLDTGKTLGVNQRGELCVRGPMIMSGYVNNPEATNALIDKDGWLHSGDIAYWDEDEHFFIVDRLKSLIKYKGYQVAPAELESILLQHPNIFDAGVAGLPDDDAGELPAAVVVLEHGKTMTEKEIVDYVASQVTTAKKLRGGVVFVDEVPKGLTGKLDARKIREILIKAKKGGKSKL
# Torsin-1A (Homo sapiens), sequence (O14656 whole entry, looked up): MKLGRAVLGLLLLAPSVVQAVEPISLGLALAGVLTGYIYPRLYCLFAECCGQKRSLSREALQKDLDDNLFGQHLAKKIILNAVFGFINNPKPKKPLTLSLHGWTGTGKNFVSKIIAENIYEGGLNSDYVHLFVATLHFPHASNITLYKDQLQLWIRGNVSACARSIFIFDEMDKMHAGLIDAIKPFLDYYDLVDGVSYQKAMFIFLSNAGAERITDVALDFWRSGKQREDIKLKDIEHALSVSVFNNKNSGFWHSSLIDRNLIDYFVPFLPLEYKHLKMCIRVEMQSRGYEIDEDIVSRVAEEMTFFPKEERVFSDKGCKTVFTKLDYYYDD
# Focal adhesion kinase 1 (Homo sapiens), sequence (Q05397 whole entry, looked up): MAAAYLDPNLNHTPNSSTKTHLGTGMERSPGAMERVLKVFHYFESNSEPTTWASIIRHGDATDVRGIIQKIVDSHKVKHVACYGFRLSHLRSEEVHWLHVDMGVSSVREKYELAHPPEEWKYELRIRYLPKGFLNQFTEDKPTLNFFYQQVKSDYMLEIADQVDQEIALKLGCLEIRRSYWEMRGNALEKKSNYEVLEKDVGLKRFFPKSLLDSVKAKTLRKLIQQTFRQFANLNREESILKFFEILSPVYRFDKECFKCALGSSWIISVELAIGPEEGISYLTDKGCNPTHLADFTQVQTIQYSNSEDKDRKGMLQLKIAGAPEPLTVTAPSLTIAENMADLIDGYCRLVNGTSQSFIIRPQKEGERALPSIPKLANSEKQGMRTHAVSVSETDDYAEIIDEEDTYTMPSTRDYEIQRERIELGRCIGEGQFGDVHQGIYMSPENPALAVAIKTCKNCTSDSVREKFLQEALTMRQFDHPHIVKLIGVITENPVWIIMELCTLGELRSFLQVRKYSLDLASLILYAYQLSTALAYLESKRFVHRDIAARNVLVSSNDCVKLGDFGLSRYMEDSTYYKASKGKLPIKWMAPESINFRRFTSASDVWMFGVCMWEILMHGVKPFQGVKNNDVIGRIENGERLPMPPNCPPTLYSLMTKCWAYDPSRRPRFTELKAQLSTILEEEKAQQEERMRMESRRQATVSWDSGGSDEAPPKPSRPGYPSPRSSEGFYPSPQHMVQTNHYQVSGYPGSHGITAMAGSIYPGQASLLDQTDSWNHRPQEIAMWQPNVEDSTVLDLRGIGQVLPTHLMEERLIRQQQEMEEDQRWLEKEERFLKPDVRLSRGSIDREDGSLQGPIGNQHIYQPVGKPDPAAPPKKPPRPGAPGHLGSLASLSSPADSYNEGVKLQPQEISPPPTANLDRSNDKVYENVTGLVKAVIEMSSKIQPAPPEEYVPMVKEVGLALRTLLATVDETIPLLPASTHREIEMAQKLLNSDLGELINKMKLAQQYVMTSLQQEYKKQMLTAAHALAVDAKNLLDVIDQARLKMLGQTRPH
SMILES,composite z-score [1],composite z-score [2],composite z-score [3],composite z-score [4],composite z-score [5],composite z-score [6],z-score [7],composite z-score [8],composite z-score [9],z-score [10],composite z-score [11],z-score [12],z-score [13],z-score [14],z-score [15],composite z-score [16],composite z-score [17],composite z-score [18],composite z-score [19],composite z-score [20]
[N-]=[N+]=NCc1ccccc1C[C@]1(C(=O)NCc2ccccc2)N=C(c2ccc(OCCCO)cc2)O[C@H]1c1ccccc1N=[N+]=[N-],1.99,1.17,1.54,0.967,0.931,1.49,-0.711,-0.875,0.285,-4.08 (inactive),0.729,-4.38 (inactive),-0.144 (inactive),0.493 (inactive),-0.951 (inactive),0.83,-0.287,-0.0818,0.334,-0.46
C[C@@H]1C=CCC(=O)OC[C@H](C)C(=O)OC[C@H]2O[C@H]1C=C[C@H]2O,-0.31,-0.307,-0.174,0.303,0.208,0.577,0.328,0.781,0.59,-1.1 (inactive),0.263,0.196 (inactive),-0.0585 (inactive),-0.2 (inactive),0.165 (inactive),-0.392,-0.105,-0.0292,0.188,1.09
COc1ccc(O[C@@H]2[C@H](O)CO[C@H]2C=CC#Cc2ccccc2)cc1,1.1,-0.253,-0.267,0.73,0.356,0.341,-0.0963,0.407,0.535,-0.391 (inactive),-0.02,0.163 (inactive),0.995 (inactive),0.201 (inactive),0.415 (inactive),-0.31,-0.0762,0.23,0.286,0.332
C#C[C@@H]1Oc2ccccc2S(=O)(=O)N2CCC[C@H]12,0.104,-0.283,0.193,-0.635,0.562,0.155,-0.273,0.0495,-0.249,-0.0351 (inactive),0.0869,0.299 (inactive),0.405 (inactive),1.58 (inactive),0.14 (inactive),0.261,-0.154,-0.0705,0.0535,0.101
C=C(CCCC)C(=O)CC[C@@H](OC(C)=O)c1cccc(OCCO)c1,0.936,-0.864,-0.0296,-0.75,1.3,0.829,-0.497,0.932,-1.1,-0.879 (inactive),0.0837,-7.53 (inactive),-0.0381 (inactive),9.03 (active),2.58 (inactive),-0.543,-0.21,1.29,0.594,1.56
COC(=O)[C@@H]1N=C(c2ccc(OCCCO)cc2)O[C@@H]1c1ccccc1N=[N+]=[N-],1.99,1.21,0.942,0.077,0.499,-0.253,0.484,-0.394,1.04,-17.9 (active),0.122,-2.72 (inactive),-0.943 (inactive),1.7 (inactive),-0.826 (inactive),0.937,0.168,0.131,0.51,-0.0259
COCCCNC(=O)[C@@]1(CCS(=O)(=O)c2ccccc2)N=C(c2ccc(OCCCO)cc2)O[C@H]1c1ccccc1,2.98,1.25,0.746,0.878,0.695,0.426,2.39,-0.854,0.716,-1.79 (inactive),0.68,-1.7 (inactive),-0.701 (inactive),0.951 (inactive),0.353 (inactive),0.188,0.38,1.45,2.73,-0.766
C#CCCCON=C1C[C@@H](O)[C@@H](O)[C@@H]2[C@@H]3C(=O)N(Cc4ccccc4)C(=O)[C@@H]3CC[C@H]12,0.0056,0.126,0.256,-0.307,0.592,0.171,-0.732,0.582,0.253,0.883 (inactive),0.203,-3.22 (inactive),-1.13 (inactive),0.793 (inactive),-0.645 (inactive),0.0194,-0.209,0.289,-0.0292,0.985
COC(=O)CC=C[C@@H](C)[C@H](OC)c1ccccc1Br,-0.457,0.0434,-0.0378,-0.47,0.209,0.182,0.688,0.0835,-0.602,-0.384 (inactive),-0.0438,0.266 (inactive),0.189 (inactive),-0.971 (inactive),-0.868 (inactive),-0.112,-0.128,0.258,0.466,0.153
CC(CCN1CCc2nc(-c3ccccc3)c(-c3ccccc3)cc2C1)=NO[C@H](C)c1cn([C@@H]2COC[C@H]2O)nn1,0.124,0.915,0.0127,0.717,0.438,0.0208,1.17,0.712,0.224,-0.475 (inactive),0.0025,-0.615 (inactive),-0.733 (inactive),0.983 (inactive),-0.258 (inactive),-0.384,0.0183,1.01,1.11,0.572
C[C@@H](c1ccccc1)N1C(=O)[C@H]2[C@H]3[C@H](O)[C@H](O)CC(=NNC(=O)OCc4ccccc4)[C@H]3CC[C@H]2C1=O,0.496,-0.387,-0.048,0.253,-0.351,0.0573,-0.118,-0.211,-0.105,0.502 (inactive),0.15,-0.0242 (inactive),0.158 (inactive),0.423 (inactive),-0.0874 (inactive),0.0456,-0.317,-0.184,-0.289,-0.108
C=CCNC(=O)[C@H]1[C@@H]2C(=O)O[C@@H](c3ccccc3)[C@@H](c3ccccc3)N2[C@@H](c2ccc(O)cc2)[C@]12C(=O)N(C(=O)OCCOC)c1ccc(C#CC3=CCCCC3)cc12,0.692,1.22,0.723,0.892,0.379,0.248,-0.76,0.484,0.583,-0.54 (inactive),0.411,-3.95 (inactive),0.101 (inactive),-0.878 (inactive),-0.633 (inactive),0.841,0.935,0.757,1.14,1.45
CO[C@@H]1COC(=O)CC=C[C@@H](C)[C@@H]2C=C[C@H](O)[C@@H](COC(=O)[C@H](C)NC(=O)CC=C[C@H]1C)O2,1.85,-0.794,-0.407,-0.734,1.11,1.73,-1.23,1.53,-0.17,1.02 (inactive),0.0389,-2.59 (inactive),-0.972 (inactive),-0.324 (inactive),0.194 (inactive),-0.408,-0.265,1.44,1.81,2.13
CN1C(=O)C2C=CC(C(O)C(c3ccccc3)c3ccccc3)N(NC(=O)OC(C)(C)C)C2C1=O (stereo not given),1.88,1.18,0.666,0.973,1.03,0.0319,-0.0852,0.895,1.09,-0.0519 (inactive),0.843,-0.0027 (inactive),0.417 (inactive),-0.136 (inactive),0.0964 (inactive),1.68,0.72,-0.05,0.848,-0.587
Cc1ccc(S[C@]2(C(=O)O)CC(=O)N(Cc3ccccc3)[C@@H]2c2ccc(CO)cc2I)cc1,2.86,0.242,0.284,0.186,0.023,-0.697,0.305,-0.69,0.189,-0.57 (inactive),-0.405,-1.32 (inactive),0.116 (inactive),1.97 (inactive),1.63 (inactive),0.556,-0.0963,-0.995,-0.604,-0.41
CC(C)[C@@H](OCc1ccccc1)[C@H](C)C=NOC[C@@H](C)[C@H](OCc1ccccc1)C(C)C,0.0377,0.289,0.121,-0.0745,0.426,0.139,-0.753,0.595,-0.0388,-0.11 (inactive),0.187,0.459 (inactive),0.627 (inactive),0.471 (inactive),-0.144 (inactive),0.118,-0.128,0.256,0.204,0.256
O=C1[C@H]2[C@H]3[C@H](O)[C@H](O)CC(=NOC[C@@H](O)COCc4ccco4)[C@H]3CC[C@H]2C(=O)N1C1CCCCC1,-0.0844,-0.476,-0.329,-1.02,1.21,1.07,-0.948,1.3,-1.22,0.822 (inactive),0.257,-2.97 (inactive),-0.925 (inactive),3.33 (inactive),0.279 (inactive),-0.112,0.158,2.07,1.64,1.54
O=C1[C@H]2[C@H]3[C@H](O)[C@H](O)CC(=NOC[C@@H](O)COCc4ccco4)[C@H]3CC[C@H]2C(=O)N1c1cccc(Oc2ccccc2)c1,-0.304,-0.438,-0.112,-1.32,-0.924,-0.701,0.89,-0.021,0.503,0.481 (inactive),-0.31,-0.6 (inactive),-0.0166 (inactive),-0.21 (inactive),0.452 (inactive),-0.393,-0.285,0.626,0.948,-0.621
CCOC(=O)C1=CC[C@H]2C(=O)N(CC)C(=O)[C@@H]12,0.299,0.775,-0.0436,0.775,0.269,0.218,-1.1,0.443,0.433,1.69 (inactive),0.281,-0.0046 (inactive),-0.929 (inactive),-0.228 (inactive),0.687 (inactive),0.0789,-0.0719,0.483,-0.552,0.13
